Screening data as filed in PubChem BioAssay.
A selection: hits, their analogues and other compounds. The true share with any hit is near 3.4%.
ADAM17 inh: ADAM17 inhibitors, primary screen, biochemical, QFRET. recombinant ADAM17, EDANS/DABCYL FRET peptide cleavage. 0.83% of 370,000 active. inhibition, % at 6.95 µM;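 active = inhibition above the mean of compounds lying between control limits plus 3 SD, set per campaign, cut at about 8.5% in these data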;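 also: 0% = DMSO-only wells as the low control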
proKLK7 act: proKLK7 zymogen activators, primary screen, biochemical, fluorescence intensity | activation, % at 7 µM | Kallikrein-7 (Homo sapiens), P49862 | AID 652039, 2013 | purified proKLK7, EDANS-DABCYL substrate fluorescence; 100% is mature enzyme control, 0% vehicle | 0.9% of 370,000 active;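 active = activation above the mean of all tested compounds plus 3 SD, computed per campaign excluding outliers beyond control limits, cut at about 13% in these data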
ADAM10 inh: human ADAM10 inhibitors, primary screen, biochemical, QFRET, HTS; Disintegrin and metalloproteinase domain-containing protein 10 (Homo sapiens), O14672; recombinant ADAM10, EDANS/DABCYL FRET peptide cleavage, 3 h; inhibition, % at 7 µM; 0.62% of 370,000 active; AID 720582, 2013;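 active = inhibition above a per-campaign cutoff equal to the mean of compounds falling between control-based bounds plus 3 SD, cut at about 20% in these data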;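 also: 0% = DMSO wells while the 100% control is not disclosed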
HGIII-sPLA2 inh: human group III sPLA2 inhibitors, primary screen, biochemical, QFRET, BODIPY PC-A2 liposome substrate. AID 743126, 2013. QFRET BODIPY PC-A2 liposome hydrolysis, fluorescence. 0.56% of 370,000 active. inhibition, % at 12.2 µM;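 active = inhibition above mean plus 3 SD of compounds lying within the high and low control bounds, cut at about 19% in these data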;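 also: 0% = median of test compound wells and 100% = no enzyme DMSO wells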
CendR NRP1 mod: modulators of CendR peptide binding to NRP-1, primary screen, biochemical, fluorescence polarization, uHTS; Neuropilin-1 (Homo sapiens), O14786; FAM-RPARPAR peptide binding to NRP-1; 0.85% of 360,000 active; inhibition, % at 25 µM; AID 602438, 2012;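 active = inhibition or corrected inhibition above about 18%, plus a signal ratio from 0.5 to 1.5, limit read from the data, passing the limit was not always enough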
Target sequence (O14786 whole entry, looked up): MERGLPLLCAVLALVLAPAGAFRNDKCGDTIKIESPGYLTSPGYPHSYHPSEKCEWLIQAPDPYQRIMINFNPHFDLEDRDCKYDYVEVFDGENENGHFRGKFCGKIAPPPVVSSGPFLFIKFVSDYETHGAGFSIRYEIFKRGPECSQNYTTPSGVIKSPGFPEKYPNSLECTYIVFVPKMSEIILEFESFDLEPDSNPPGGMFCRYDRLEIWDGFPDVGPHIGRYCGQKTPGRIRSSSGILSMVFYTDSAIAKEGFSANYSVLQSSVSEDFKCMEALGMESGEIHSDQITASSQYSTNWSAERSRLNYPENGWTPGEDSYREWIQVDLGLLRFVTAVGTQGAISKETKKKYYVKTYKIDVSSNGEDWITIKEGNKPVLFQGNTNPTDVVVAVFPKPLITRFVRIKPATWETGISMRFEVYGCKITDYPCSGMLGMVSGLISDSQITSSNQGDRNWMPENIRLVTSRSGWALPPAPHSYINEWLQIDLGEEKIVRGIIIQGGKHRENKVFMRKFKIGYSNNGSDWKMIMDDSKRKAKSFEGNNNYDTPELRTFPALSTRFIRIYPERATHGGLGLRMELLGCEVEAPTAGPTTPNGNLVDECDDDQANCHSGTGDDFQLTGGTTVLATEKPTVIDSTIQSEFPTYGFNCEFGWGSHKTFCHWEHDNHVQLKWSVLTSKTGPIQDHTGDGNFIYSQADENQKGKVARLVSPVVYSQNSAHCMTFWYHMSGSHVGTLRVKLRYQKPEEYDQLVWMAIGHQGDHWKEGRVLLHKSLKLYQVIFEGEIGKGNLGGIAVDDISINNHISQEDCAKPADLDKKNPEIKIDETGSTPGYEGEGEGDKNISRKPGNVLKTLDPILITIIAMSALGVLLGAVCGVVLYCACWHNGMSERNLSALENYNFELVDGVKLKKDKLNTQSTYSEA
proKLK7 act conf: proKLK7 zymogen activators, confirmation, biochemical, fluorescence intensity, triplicate; activation, % at 7 µM; AID 686949, 2013; 68% of 3,200 active; purified proKLK7, EDANS-DABCYL substrate fluorescence; scaled: vehicle 0, mature enzyme 100; shares compounds with proKLK7 act;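 active = activation, as change over the incubation, above the mean of all tested compounds plus 3 SD, cut at about 13% in these data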
EDANS interfere: EDANS-DABCYL substrate optical interference, artefact control for kallikrein-7 zymogen activator project, biochemical, fluorescence intensity, high throughput. AID 686952, 2013. shares compounds with proKLK7 act. activation, % at 7 µM. no enzyme, 4 h; solvent 0%, active enzyme control 100%. 80% of 3,200 active;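 active = activation above the all-compound mean plus 3 SD, ignoring values outside control-based bounds, cut at about 4.8% in these data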;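 also: value is the 4 h activation minus the activation read at time zero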
EDANS interf: counter-screen for kallikrein-7 activators: EDANS-DABCYL interference, dose response; 20% of 250 active; EC50, µM; shares compounds with proKLK7 act; AID 720493; EDANS-DABCYL peptide fluorescence interference, no enzyme;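 active = compounds that raise the fluorescence signal in this interference counterscreen, with EC50 at or below 10 µM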;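 also: intact quenched peptide substrate alone read at 355 nm excitation and 520 nm emission; signal is fluorescence gain from T0 to T4 after four hours at room temperature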
An asterisk follows results filed as active; i = inactive; · = not tested or not shown; ! = a repeat was not active.

SMILES | ADAM17 inh | proKLK7 act | ADAM10 inh | HGIII-sPLA2 inh | CendR NRP1 mod | proKLK7 act conf | EDANS interfere | others
CN1OC[C@@H]2CN(Cc3ccc4c(c3)OCO4)[C@H](c3ccc(-n4ccnc4)cc3)C[C@@H]21 | 2.0 | -0.3 | -4.6 | -5.5 | · | · | ·
CCCC(NC(=O)CCc1c(C)c2cc3c(C)c(C)oc3cc2oc1=O)C(=O)NC(Cc1ccc(Cl)cc1)C(=O)O (stereo unspecified) | -97.0 | 4.2 | -339.5 | -8.5 | -60.2 | · | ·
N#Cc1cc2cc3c(cc2nc1N1CCOCC1)OCO3 | -164.3 | 18.0* | i | 3.0 | -10.6 | 114.3* | 122.9*
O[C@H](COc1ccc(Cl)cc1)CN1CCC(C(O)(c2ccccc2)c2ccccc2)CC1 | 2.4 | 0.6 | 6.9 | -23.3 | · | · | ·
COc1ccc2c(c1)CCCN2C(=O)C1CCCN(S(=O)(=O)c2cc(OC)ccc2OC)C1 (stereo unspecified) | 2.7 | 0.4 | -8.0 | -1.4 | · | · | ·
CC(C)N=C(NC#N)SCc1ccccc1F | -5.8 | -0.3 | -1.0 | -3.4 | 2.4 | · | ·
CC(=O)c1cc2c(s1)-c1cc(F)ccc1OC2 | -354.6 | 71.3* | i | -1.1 | -3.0 | 68.6* | 74.4*
Cc1ccccc1C[n+]1cccc2ccccc21 | -2.5 | 0.3 | -3.6 | 6.3 | 9.2 | · | ·
COc1ccc(C2C(C#N)=C(C)NC(C)=C2C#N)c(OC)c1 | -6.1 | 0.4 | -18.0 | 0.1 | -3.2 | · | ·
CCN(C(=O)COC(=O)c1ccccc1NCCO)C1CCS(=O)(=O)C1 (stereo unspecified) | i | 25.5* | i | 1.4 | -9.1 | 32.0* | 35.3*
Cc1cccc(NC(=O)CNC(=O)[C@@H](Cc2ccccc2)NC(=O)[C@H]2O[C@@H](n3ccc(=O)[nH]c3=O)[C@H](O)[C@@H]2O)c1C | 4.6 | 0.5 | -0.4 | 2.5 | · | · | ·
CCOc1ccc(C(=O)NC(C(=O)NCc2ccccc2OC)C(C)C)cc1 (stereo unspecified) | -4.0 | -0.1 | -10.6 | 1.5 | 3.0 | · | ·
COc1ccc(NC(=O)c2cc(-c3ccco3)on2)cc1OC | -3.3 | 54.9* | 0.1 | 5.4 | -22.9 | 20.5* | 4.8* | EDANS interf=i
COc1ccc(C2=Nc3ccccc3C2(O)CCN2C(=O)c3ccccc3C2=O)cc1 (stereo unspecified) | -9.1 | 16.1* | -32.3 | -0.7 | 5.8 | 22.0* | 22.4*
Cc1ccc(C)c(NC(=O)CNS(=O)(=O)c2ccc3[nH]c(=O)oc3c2)c1 | -2.3 | 0.0 | -5.2 | -17.2 | · | · | ·
CN(Cc1ccccc1)C(=O)c1ccc(NC(=O)Cc2ccc(NC(=O)C3CCCN(C(=O)C4CCC4)C3)cc2)cc1 (stereo unspecified) | -0.4 | 0.1 | 1.5 | -15.7 | -0.2 | · | ·
CCN1CCN(c2nnc(-c3ccccc3)c3ccccc23)CC1 | 1.0 | 0.0 | 2.7 | -1.0 | 7.4 | · | ·
CC(=O)N1CCN(C2=Nc3ccccc3Sc3ccccc32)CC1 | 2.6 | 0.3 | 3.3 | -2.1 | · | · | ·
CC[C@]12c3[nH]c4cc(-c5ccco5)ccc4c3CCN1C(=O)[C@@H](CC(=O)NCCN1CCOCC1)C[C@@H]2C(=O)N1CCN(C(=O)c2ccco2)CC1 | -48.1 | 88.3* | -181.6 | -8.8 | 6.5 | 63.7* | 86.1*
COC(=O)c1cc(=O)nc2sc3cc(OC)ccc3n12 | -4.7 | 28.9* | -51.7 | 10.1 | -8.6 | 21.6* | 24.2*
CC1=Nc2ccc(C)c3nc(C)cc(c23)N1c1ccc(C)cc1 | -167.8 | 70.0* | i | 7.5 | -16.9 | 2.4 | 0.2
CC(C)(C)OC(=O)[C@H](NC(=O)OCc1ccccc1)c1ccccc1 | -4.1 | 0.0 | 1.5 | -1.6 | 0.1 | · | ·
COc1ccc(C(=O)CSc2nnc(-c3ccc(C(C)(C)C)cc3)n2C)cc1 | 2.4 | -0.2 | 1.4 | -28.2 | · | · | ·
CC(C)(C)c1cc(CCC(=O)NCCc2ccccn2)cc(C(C)(C)C)c1O | 5.1 | 0.3 | 7.3 | 4.4 | 11.6 | · | ·
Cc1nn2c(-c3ccccc3)ccnc2c1-c1ccccc1 | -3.1 | -0.4 | 3.9 | 1.1 | -2.7 | · | ·
SMILES | ADAM17 inh | proKLK7 act | ADAM10 inh | HGIII-sPLA2 inh | CendR NRP1 mod | proKLK7 act conf | EDANS interfere | others
Cc1ccccc1NCC(=O)N/N=C/c1ccc[nH]1 | -4.6 | · | -3.9 | 6.6 | · | · | ·
COC(=O)C1CN(CC(C)C)CCS(=O)(=O)N1Cc1cccc(Cl)c1 (stereo unspecified) | -0.8 | 0.1 | 1.7 | 1.1 | · | · | ·
CC(=O)Nc1ccc(S(=O)(=O)Nc2nc3ccccc3nc2-n2ccc(=NC(=O)c3ccccc3)cc2)cc1 | -2.2 | 39.0* | -7.1 | 0.9 | 0.7 | 39.9* | 16.0* | EDANS interf=i
COc1ccc(C)c2sc(NC(=O)C3=COCCO3)nc12 | -7.4 | -0.1 | -7.7 | -24.1 | -14.6 | · | ·
COc1ccc(NC(=O)NNC(=O)CCc2ccc(O)c(O)c2)cc1OC | -70.5 | 24.1* | -126.6 | -0.7 | 0.5 | 26.7* | 24.2*
CCN(CC)CCN(C(=O)c1cc2c(ccc3ccccc32)oc1=O)c1nc2cc3c(cc2s1)OCCO3 | i | 45.6* | i | 3.0 | 11.4 | 61.4* | 65.2*
CCN1CCSc2ccc(C(=O)NCc3ccccc3Br)cc21 | -382.8 | -25.1 | i | 1.4 | -3.0 | · | ·
CCC(C)CNC(=O)c1cn(C(C)c2ccccc2)nn1 (stereo unspecified) | -2.1 | -0.6 | -10.2 | 6.5 | · | · | ·
COC(=O)c1ccc2c(C)c(C(C)(C)O)[nH]c2c1 | i | 27.6* | i | -9.7 | -0.4 | 66.8* | 63.5*
c1ccc2c(c1)CCN(C1=Nc3cccc4cccc1c34)C2 | -30.6 | 14.1* | -82.8 | -9.5 | -43.2 | 6.6 | 8.2*
CCOC(=O)[C@@]12CCC3=C1N(CCC3)C(=O)[C@H](CC(=O)NCCc1ccccc1OC)C2 | -6.8 | 0.3 | -9.7 | 11.7 | · | · | ·
CCCCCCCCN1CCS(=O)(=O)N(Cc2ccc(Cl)cc2)C(C(=O)OC)C1 (stereo unspecified) | -3.2 | 0.2 | -3.6 | 1.1 | · | · | ·
O=C1c2ccccc2NC(c2cccc(F)c2)N1Cc1ccco1 (stereo unspecified) | -380.8 | 22.2* | i | -6.2 | -15.5 | -3.4 | -8.2
CN(C)Cc1c(O)c(Cl)cc2c3c(c(=O)oc12)CCCC3 | i | 46.9* | i | -2.4 | -17.2 | 69.9* | 72.1*
